# Assay results: PubChem BioAssay (Tox21)
# Unmarked numbers belong to inactive results. Records with an inconclusive call do not appear. Active and inactive are the calls of the source. Unless noted, the call rests on the fitted dose curve; in most records, active means well fitted activation curve with a large enough effect in the repeat runs; inconclusive means weak or mixed curves; inactive means flat fitted curve, though single readings scatter.
# Biological target: Androgen receptor (Homo sapiens) (UniProt P10275)
# Sequence (P10275 whole entry, looked up): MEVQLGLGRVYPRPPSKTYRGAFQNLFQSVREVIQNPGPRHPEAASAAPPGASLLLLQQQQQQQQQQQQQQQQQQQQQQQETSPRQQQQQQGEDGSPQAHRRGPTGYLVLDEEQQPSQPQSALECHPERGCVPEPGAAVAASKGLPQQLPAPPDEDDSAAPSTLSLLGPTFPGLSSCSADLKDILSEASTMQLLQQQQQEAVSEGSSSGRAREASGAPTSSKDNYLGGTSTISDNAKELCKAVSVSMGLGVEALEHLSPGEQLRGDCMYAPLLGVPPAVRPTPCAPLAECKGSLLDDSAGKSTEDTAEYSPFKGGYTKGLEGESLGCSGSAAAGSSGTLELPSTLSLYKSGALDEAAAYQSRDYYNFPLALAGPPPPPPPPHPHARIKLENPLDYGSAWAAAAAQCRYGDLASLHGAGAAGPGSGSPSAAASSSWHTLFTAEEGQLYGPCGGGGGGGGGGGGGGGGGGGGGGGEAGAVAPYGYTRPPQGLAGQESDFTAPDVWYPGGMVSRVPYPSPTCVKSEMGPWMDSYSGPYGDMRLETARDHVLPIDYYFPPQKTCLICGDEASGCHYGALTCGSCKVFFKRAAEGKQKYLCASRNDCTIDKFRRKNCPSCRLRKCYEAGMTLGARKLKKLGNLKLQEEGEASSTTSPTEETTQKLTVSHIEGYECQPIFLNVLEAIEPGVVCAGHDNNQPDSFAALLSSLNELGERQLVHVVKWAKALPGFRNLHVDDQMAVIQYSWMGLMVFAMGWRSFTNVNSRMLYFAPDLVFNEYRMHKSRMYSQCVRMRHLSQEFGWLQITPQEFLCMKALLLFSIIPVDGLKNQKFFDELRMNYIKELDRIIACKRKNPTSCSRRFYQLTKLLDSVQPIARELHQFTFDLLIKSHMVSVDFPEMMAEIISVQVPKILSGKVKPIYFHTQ
# Test: qHTS assay to identify small molecule agonists of the androgen receptor (AR) signaling pathway (AID 743036; active means well fitted activation curve with a large enough effect in the signal ratio in the repeat runs, with a control signal flat, not every such curve was filed as active; the % refers to the signal ratio)
# Details: HEK293 AR-UAS-bla GripTite, beta-lactamase FRET ratio, 16 h; series mostly up to 62.4 µM; activation: at the top concentration
# In short: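 HEK293 cells stably carrying a UAS-driven beta-lactamase reporter (GeneBLAzer AR-UAS-bla-GripTite) were plated at 2,000 cells/well, rested 4 h at 37C, then exposed to compounds in DMSO for 16 h. LiveBLAzer B/G FRET substrate was added for 2 h at room temperature; fluorescence read.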
# On the % scale 0 is the no-effect control and ±100 the full control effect.
SMILES,activation,outcome
CCOP(=S)(OCC)Oc1ncn(-c2ccccc2)n1,-7.8%,
CC(Cl)(Cl)[N+](=O)[O-],-0.836%,
Cc1cnc[nH]1,0.738%,
CC(C)CC#N,0.0887% [at 79.1 µM],
N#CC(Cl)(Cl)Cl,0.0654%,
c1cc[c]([Hg][c]2ccccc2)cc1,-13.1%,
Cc1ccccc1CO[C@@H]1C[C@@]2(C(C)C)CC[C@]1(C)O2,-7.41%,
Nc1ccccc1Cl,0.136%,
CC1(C)COP(Oc2ccccc2)OC1,5%,
CCCCOP(=O)(O)OCCCC,2.74%,
O=C(O)c1ccc2[nH]cc(CCCCN3CC=C(c4ccccc4)CC3)c2c1,0.0701%,
CCN(CC)C(C)C(=O)c1ccccc1 (configuration not stated),10.9%,
O=[N+]([O-])c1cccc2c([N+](=O)[O-])cccc12,-12.7% [at 79.1 µM],
COP(N)(=S)Oc1ccccc1C(=O)OC(C)C (configuration not stated),-6.1%,
O=C(Nc1ccccc1)c1ccccc1I,-14.5%,
c1cc2c(c(N3CCNCC3)c1)OCCO2,0.805%,
COC(=O)C(c1ccccc1)C1CCCCN1 (configuration not stated),,inactive
CCCCCCI,0.286%,
COc1cc(OC)nc(Oc2cccc(Oc3nc(OC)cc(OC)n3)c2C(=O)O)n1,-0.141%,

# Biological target: Androgen receptor (Homo sapiens) (UniProt P10275)
# Test: qHTS assay to identify small molecule agonists of the androgen receptor (AR) signaling pathway using the MDA cell line (AID 743040; further: nearly all actives have a fitted effect of over 20% in size; further: potency means the concentration at half of the fitted maximal effect)
# Details: MDA-kb2 AR-luc cells, MMTV luciferase, 16 h; series mostly up to 70.3 µM; activity change: at the top concentration
# In short: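 MDA-kb2 breast carcinoma cells carrying MMTV-luciferase (responsive to AR and GR), plated 5 h then treated 16 h with compounds at 37C, 0% CO2. Read-out was ONE-Glo luminescence after 30 min at room temperature.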
SMILES,activity change,Potency
CCOP(=S)(OCC)Oc1ncn(-c2ccccc2)n1,2.13%,
CC(Cl)(Cl)[N+](=O)[O-],0.918%,
Cc1cnc[nH]1,-0.855%,
CC(C)CC#N,"2.01% [at 95 µM, stronger effect = higher value]",
N#CC(Cl)(Cl)Cl,1.34%,
c1cc[c]([Hg][c]2ccccc2)cc1,-0.661%,
Cc1ccccc1CO[C@@H]1C[C@@]2(C(C)C)CC[C@]1(C)O2,-4.72%,
Nc1ccccc1Cl,0.215%,
CC1(C)COP(Oc2ccccc2)OC1,-3.02%,
CCCCOP(=O)(O)OCCCC,-1.37%,
O=C(O)c1ccc2[nH]cc(CCCCN3CC=C(c4ccccc4)CC3)c2c1,0.612%,
CCN(CC)C(C)C(=O)c1ccccc1 (configuration not stated),0.295%,
O=[N+]([O-])c1cccc2c([N+](=O)[O-])cccc12,"-1.04% [at 95 µM, stronger effect = higher value]",
COP(N)(=S)Oc1ccccc1C(=O)OC(C)C (configuration not stated),-2.29%,
O=C(Nc1ccccc1)c1ccccc1I,2.28%,
COc1ncc(F)c2nc(S(=O)(=O)Nc3c(F)cccc3F)nn12,2.34%,
CCC(=O)c1ccccc1,0.485%,
c1cc2c(c(N3CCNCC3)c1)OCCO2,-0.499%,
COC(=O)C(c1ccccc1)C1CCCCN1 (configuration not stated),,inactive
CCCCCCI,1.31%,
COc1cc(OC)nc(Oc2cccc(Oc3nc(OC)cc(OC)n3)c2C(=O)O)n1,0.188%,
CNC(=O)Oc1ccccc1C1OCCO1,0.911%,
C#C[C@]1(O)C=C[C@H]2[C@@H]3CCC4=CC(=O)CC[C@@H]4[C@H]3CC[C@@]21CC,,13.3 nM (active)
